# Values joined by “and” are separate entries in the source; they are usually repeats but may differ in a detail not shown here. Equal values may be shown once. Results filed as inconclusive are left out. Active and inactive are the calls of the source. Rule as the data show it, unless noted: active = inhibition above about 80%; inactive = the rest.
# Tests used:
# [1] = growth inhibition of DIPG glioma cells, dose response, cell-based, SU-DIPG-XVII, MIPE5.0, CellTiter-Glo, qHTS (AID 1347060; cut-off not given, nearly all actives have AC50 up to about 26 µM;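 as to AC50: cells exposed to compound for 48 hours before viability readout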); details: SU-DIPG-XVII viability, CellTiter-Glo ATP luminescence
# [2] = growth inhibition of DIPG glioma cells, dose response, cell-based, SU-DIPG-XIII, MIPE4.0, CellTiter-Glo, qHTS (AID 1347061; cut-off not given, nearly all actives have AC50 up to about 37 µM;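 also: cells exposed to compound for 48 hours before readout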); details: SU-DIPG-XIII viability, CellTiter-Glo ATP luminescence
# [3] = growth inhibition of DIPG glioma cells, dose response, cell-based, JHH-DIPG-1, MIPE4.0, CellTiter-Glo, qHTS (AID 1347062; cut-off not given, nearly all actives have AC50 up to about 27 µM;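 as to AC50: cells exposed to compound for two days before readout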); details: JHH-DIPG-1 viability, CellTiter-Glo ATP luminescence
# [4] = growth inhibition of DIPG glioma cells, dose response, cell-based, SU-DIPG-XIII, MIPE5.0, CellTiter-Glo, qHTS (AID 1347064; cut-off not given, nearly all actives have AC50 up to about 23 µM;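 as to AC50: cells exposed to compound for 48 hours before the viability read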); details: SU-DIPG-XIII viability, CellTiter-Glo ATP luminescence
# [5] = viability loss in pontine glioma line – cell-based, SU-DIPG-XXV, MIPE5.0, CellTiter-Glo, qHTS, dose response (AID 1347065; cut-off not given, nearly all actives have AC50 up to about 26 µM;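 also: cells exposed to compound for 48 hours before ATP readout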); details: CellTiter-Glo ATP luminescence
# [6] = SU-DIPG-VI glioma cell viability, MIPE4.0 library, CellTiter-Glo luminescence, qHTS (AID 1347066; cut-off not given, nearly all actives have AC50 up to about 30 µM;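 also: cells exposed to compound for 48 hours before readout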); details: CellTiter-Glo ATP luminescence
# [7] = JHH-DIPG-1 glioma cell viability, MIPE5.0 library, CellTiter-Glo luminescence, qHTS (AID 1347067; cut-off not given, nearly all actives have AC50 up to about 26 µM;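 also: cells exposed to compound for 48 hours before readout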); details: JHH-DIPG-1 glioma viability, CellTiter-Glo ATP luminescence
# [8] = SU-DIPG-XXV glioma cell viability, MIPE5.0 library, qHTS (AID 1347068; cut-off not given, nearly all actives have IC50 up to about 30 µM;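 as to IC50: cells exposed to compound for 48 hours before viability readout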)
# [9] = growth inhibition of DIPG glioma cells, dose response, cell-based, SU-DIPG-IV, MIPE4.0, CellTiter-Glo, qHTS (AID 1347063; cut-off not given, nearly all actives have AC50 up to about 30 µM;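 also: compound exposure lasted 48 hours before the viability readout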); details: SU-DIPG-IV viability, CellTiter-Glo ATP luminescence
# [10] = sensitizers of A549 cells to miR-34 induction, primary screen, imaging, A549 dox-inducible miR-34, nuclei and caspase counts (AID 1347080;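 active = compounds whose cell count with miR-34 switched on is under 0.7 times the count with it off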); details: A549 miR-34 inducible, Hoechst nuclei count, 48 h
# [11] = survival rescue of mitochondrial mutant cells in low glucose, primary screen, MELAS cybrids, Rieske KO mouse fibroblasts, CellTiter-Glo (AID 1508586;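 active = mean z-score across replicates of 1.96 or higher in either the MELAS or the Rieske mutant cell line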;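 also: z relative to plate mean and SD of compound and empty wells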)
# [12] = LFS_MB_P medulloblastoma growth inhibition, cell-based, chromothripsis tumors, cisplatin or BGB combos (AID 1671449); details: LFS_MB_P medulloblastoma cells;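 also: cells exposed for 96 hours; 0% = vehicle DMSO and 100% = killing by high DMSO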
# [13] = HDN33 neuroblastoma growth inhibition, cell-based, chromothripsis tumors, cisplatin or BGB combos (AID 1671450); details: HDN33 neuroblastoma cells, stronger effect = higher value;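 also: cells exposed to compound for four days; 0% = vehicle DMSO and 100% = cell killing by high DMSO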
# [14] = ICB984 medulloblastoma cell growth inhibition, synergistic combos for chromothripsis tumors, cisplatin or BGB combos (AID 1671451; call rule not given here;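 also: cells exposed for 96 hours before readout; 0% = vehicle DMSO and 100% = killing by high DMSO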); details: ICB984 medulloblastoma cells, drug combinations, stronger effect = higher value
# [15] = HTB85 osteosarcoma cell growth inhibition, synergistic combos for chromothripsis tumors, BGB or cisplatin IC20 combos (AID 1671453); details: HTB85 osteosarcoma cells, drug combinations, stronger effect = higher value;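 also: cells exposed for 96 hours before readout; 0% = vehicle DMSO and 100% = high DMSO killing control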
# [16] = MDA-MB-436 breast carcinoma cell growth inhibition, synergistic combos for chromothripsis tumors, BGB or cisplatin combos (AID 1671458; call rule not given here;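 also: cells exposed for 96 hours; 0% = vehicle DMSO and 100% = killing by high DMSO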); details: MDA-MB-436 breast carcinoma growth inhibition, drug combinations, stronger effect = higher value
# [17] = growth inhibition of BT084 medulloblastoma cells, cell-based, ICGC_MB145, cisplatin and BGB IC40 combos (AID 1671461); details: drug combinations, stronger effect = higher value;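 also: cells exposed to drugs for 96 hours; 0% = vehicle DMSO and 100% = high DMSO full killing control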
# [18] = growth inhibition of RCMB18 medulloblastoma cells, cell-based, cisplatin and BGB IC40 combos (AID 1671462); details: stronger effect = higher value;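 also: cells exposed to compound for four days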
smiles,measurement,setting,value
CC(C)(N)C(=O)N[C@H](COCc1ccccc1)C(=O)N1CCC2(CC1)CN(S(C)(=O)=O)c1ccccc12,outcome,[1],inactive
same,outcome,[2],inactive
same,outcome,[3],inactive
same,outcome,[4],inactive
same,outcome,[5],inactive
same,outcome,[6],inactive
same,outcome,[7],inactive
same,outcome,[8],inactive
CC1(C)C(N(O)C(=O)Nc2ccc(Cl)cc2)N(c2ccc(Cl)cc2)C(=O)N1CC(=O)N/N=C/C=C/c1ccc([N+](=O)[O-])o1 (centres undefined),AC50,[1],7.42 µM (active)
same,AC50,[2],26.4 µM (active)
same,AC50,[3],10.5 µM (active)
same,AC50,[4],3.72 µM (active)
same,AC50,[5],14.8 µM (active)
same,AC50,[6],20.9 µM (active)
same,AC50,[7],6.61 µM (active)
same,IC50,[8],18.6 µM (active)
CN1CCc2c(c3ccccc3n2Cc2ccc(C(=O)NO)cc2)C1,AC50,[1],23.5 µM (active)
same,outcome,[2],inactive
same,AC50,[3],23.5 µM (active)
same,AC50,[9],20.9 µM (active)
same,AC50,[7],20.9 µM (active)
same,outcome,[8],inactive
same,fold change,"[10]; stronger effect = lower value, cell number ratio, induced over uninduced",0.909 (inactive) and 0.928 (inactive)
same,fold change,[10]; measured here: relative caspase fold change +Dox/-Dox,0.692 and 0.727
same,cell count,"[10]; measured here: total cells with miR-34 induction, stronger effect = lower value",8690 and 9370
same,cell count,[10]; measured here: total cells without miR-34 induction,9560 and 10100
same,z-score,"[11]; MELAS cybrid survival, CellTiter-Glo 48 h, stronger effect = higher value",-0.421 (inactive) and -0.386 (inactive)
same,z-score,"[11]; Rieske KO mouse fibroblast survival, CellTiter-Glo 72 h",1.15 and -0.701
same,inhibition,"[12]; at 0.5 µM, stronger effect = higher value",-24.1% (inactive) and -14.7% (inactive)
same,inhibition,"[12]; measured here: combination with BGB IC20, at 0.005 µM",-28.6% and -21.3%
same,inhibition,"[12]; measured here: combination with BGB IC40, at 0.005 µM",-40.9% and -27%
same,inhibition,"[12]; measured here: combination with BGB IC40, at 0.05 µM",-19.2% and -45.3%
same,inhibition,"[12]; measured here: combination with cisplatin, at 0.5 µM, stronger effect = higher value",-23.9% and 9.39%
same,inhibition,"[12]; measured here: combination with cisplatin, at 5 µM, stronger effect = higher value",-11.8% and 7.46%
same,inhibition,"[13]; BGB combo, at 5 µM",2.45% and 27.4%
same,inhibition,[13]; at 0.5 µM,4.53% (inactive) and -0.32% (inactive)
same,inhibition,"[13]; cisplatin combo, at 5 µM",19.6% and 28.9%
same,inhibition,"[13]; measured here: with BGB IC20 combination, at 0.5 µM",-5.55% and 4.06%
same,inhibition,"[13]; measured here: with cisplatin IC20 combination, at 0.5 µM",15% and 5.2%
same,inhibition,"[13]; single agent, at 5 µM",25.9% and 54.8%
same,inhibition,"[14]; BGB IC20 combo, at 0.005 µM",22.3% and -11.7%
same,inhibition,"[14]; BGB IC40 combo, at 0.005 µM",-10.2% and -27.7%
same,inhibition,"[14]; BGB IC40 combo, at 0.05 µM",-9.66% and -9.28%
same,inhibition,[14]; at 0.5 µM,-11.2% (inactive) and -22.9% (inactive)
same,inhibition,"[14]; cisplatin combo, at 0.05 µM",-15.3% and -13.2%
same,inhibition,"[14]; cisplatin combo, at 0.5 µM",-16.4% and -10.9%
same,inhibition,"[14]; cisplatin combo, at 5 µM",-14% and -10.1%
same,inhibition,"[14]; measured here: 5 uM single agent, at 5 µM",-11.5% and -12.4%
same,inhibition,[15]; at 0.5 µM,0.33% (inactive) and -0.18% (inactive)
same,inhibition,"[15]; measured here: with BGB IC20, at 0.5 µM",0.483% and -9.65%
same,inhibition,"[15]; measured here: with BGB IC20, at 5 µM",26.3% and 10.4%
same,inhibition,"[15]; measured here: with cisplatin IC20, at 0.5 µM",-3.56% and 12.2%
same,inhibition,"[15]; measured here: with cisplatin IC20, at 5 µM",24.2% and 27.5%
same,inhibition,"[15]; single agent, at 5 µM",18.4% and 13.9%
same,inhibition,[16]; at 0.5 µM,-13.8% (inactive) and -2.54% (inactive)
same,inhibition,"[16]; measured here: BGB combination, at 0.5 µM",-10.6% and -7.29%
same,inhibition,"[16]; measured here: BGB combination, at 5 µM",-5.66% and 0.993%
same,inhibition,"[16]; measured here: cisplatin combination, at 0.5 µM",-25.1% and 2.46%
same,inhibition,"[16]; measured here: cisplatin combination, at 5 µM",-15.3% and 18.8%
same,inhibition,[17]; at 0.5 µM,2.15% (inactive) and 0.779% (inactive)
same,inhibition,"[17]; cisplatin combination, at 0.5 µM",8.01% and -20.4%
same,inhibition,"[17]; cisplatin combination, at 5 µM",-145% and 19.9%
same,inhibition,"[17]; measured here: BGB IC40 combination 0.05 uM, at 0.05 µM",-20.5% and 21.4%
same,inhibition,"[17]; single agent, at 5 µM",2.48% and 3.3%
same,inhibition,[18]; at 0.5 µM,-9.94% (inactive) and 3.3% (inactive)
same,inhibition,"[18]; cisplatin combo, at 5 µM",1.27% and 18.1%
same,inhibition,"[18]; measured here: BGB IC40 combination, at 0.05 µM",-31.8% and 8.24%
same,inhibition,"[18]; measured here: combination with cisplatin, at 0.5 µM",-21.5% and 43%
same,inhibition,"[18]; single agent, at 5 µM",12.1% and 14.4%

# Source: PubChem BioAssay
